The text below walks through data of PubChem BioAssay AID488905 (Broad Institute, 2010).

Entries with a potency or affinity are not part of this list. Inconclusive results are not listed. A number with no mark means an inactive call.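 How the source made its calls: active means growth inhibition lowering dye signal, with fitted half-maximal dose at most ten times the top valid dose; inconclusive means flat curve inhibiting 30 to 70 percent, or unreliable fit; inactive means the rest, including effects in the opposite direction.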

This assay in a line: growth inhibition of azole-resistant C. albicans, dose response, CaCi-8 strain, Alamar Blue, dry powder, set 3 (AID 488905). Particulars: C. albicans CaCi-8 + fluconazole, 48 h; series mostly up to 26 µM; activity change, negative = inhibition: at the top concentration. In general terms: The colour change of resazurin is a common sign of viable cells or microbes.
In the case of `Cn1ccnc1N1CCN(C(=O)c2ccc(Cl)cc2)CC1`, the “activity change, negative = inhibition” value was 0.78%.
For `O=C(c1ccc(Cl)cc1)N1CCN(c2cnccn2)CC1` the value was -3.7%.
As for `COc1cccnc1N1CCN(C(=O)c2ccc(Cl)cc2)CC1`, the figure is -27.1%; as for `COCCC(=O)N1CCN(c2ccccn2)CC1`, -18.7%.
Take `O=C(c1ccc(Cl)cc1)N1CCN(c2cccc(C(F)(F)F)n2)CC1`: the “activity change, negative = inhibition” value is -7.96%.
For `Cc1cccc(N2CCN(C(=O)c3ccc(Cl)cc3)CC2)n1` the value was -21.9%; for `O=C(c1ccccc1)N1CCN(c2ccccn2)CC1`, -14.1%.
